Experimental data reported in PubChem BioAssay AID1508600 (Functional Genomics Laboratory (NCATS/FGL), 2020).
About 3,700 (7%) of roughly 53,000 sequences were called active. Many of the other results were omitted from the sample, so actives are more common in it than they were. A number with no mark means an inactive call.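 Rule for the calls: active = gene knockdowns whose robust z-score for IL-1 alpha signal is at least 2 or at most -2, so actives lie on both sides; inactive = the rest.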

Experiment: Components of the Cytosolic LPS Sensing Pathway: Gene Identification via Genome-wide siRNA Screen;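 note: robust z of the log signal after scaling to non-targeting control siRNA wells of the plate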
Details: RAW264.7 macrophages, IL-1a HTRF, actives lie on both sides, screened at 100 nM (by protocol), cells primed 5 h with Pam3CSK4 first
Method in brief: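 Read-out: IL-1a HTRF on supernatant, divided by plate negative-control median ×100, log-transformed and converted to robust z-score. Cells were RAW264.7 given 100 nM siRNA, Pam3CSK4-primed 5 hours, then LipidA-transfected 24 hour.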

Sequence | z-score
GGAUGAGGACACCAUUGAUTT against Sumo3 | 0.723
GGCCAAGGUCAAUAACUCCTT against Rfc1 | -0.755
CGCAUACUGUGGAAUAGUUTT against Spag4 | -1.26
GCAAAAGUAUUUUGUGUCCTT against Aamp | 0.241
GAGUGAUGCGCAUUUCGAGTT against Sf3b5 | -2.53 (active)
GCCGGAUCUAUUAAAGAAATT against Hdac2 | 0.134
GGGAAUUUGGUAUCAAUUUTT against Epgn | 1.7
GGCGAACACUGUCAUGAAUTT against Spin4 | 3.37 (active)
CCAUACAGAUCGCACCCUGTT against Txndc15 | -2.15 (active)
GGCGCACAAUCAAGAUCUUTT against Col4a4 | 0.385
GCCUGUACAUGACGGAAAGTT against Bag4 | 0.155
GGCAAGAAAUUCUUCAGCATT against St8sia3 | -1.38
CGGGUUCUACUAUCAUGCATT against Ltbp4 | 0.259
GGCCAUCCAUUGAAGACAUTT against Stk-ps2 | 1.05
GGAGAGAAAAAGUAAUAUCTT against Fgf1 | 0.843
CGAGCAUGCUGAAAAGACCTT against Steap1 | -0.826
GCUUAAUAAUUUCAUCCAGTT against Brms1l | 2.44 (active)
CCUUAUUGAGACGAAUACGTT against Fastkd1 | -0.958
GCACUUUACGAGUAUGUAATT against Gnl1 | -1.74
AUGGUGCUGUUUUAUUUGUTT against Olfr671 | -0.807
GGAAUGUGGUUUCCUGUUATT against Fscn3 | 0.502
GGUGCUAAAGGACAUAGGUTT against Tmem177 | 3.27 (active)
GGACGAACUCAUCAACAGUTT against Gtf2ird1 | -0.00436
GCAGACAAAGAUCCUAUGCTT against Atp2b3 | -2.27 (active)

Sequence | z-score
GAUGUUCUGCAUCUACUUUTT against Olfr545 | 1.46
CCAAACUUAAGCCUAUUCUTT against Mme | 1.32
CCUUUGUGUCCUAACGGUGTT against Tubb2b | -0.158
CAGAAUUCAGAUAAUCUUGTT against Defb22 | 1.06
GGCUUCAUUCGUAGGCCAUTT against Smcr8 | 1.64
GGACUUGCUAAGAGACCAATT against Cntn2 | 4.74 (active)
GGAGAAGCAGAUUCUUCAATT against Calhm6 | -0.0547
GGUCAUCUCAGACCUCCUCTT against Pde6a | -0.275
GGUGUAUAGCUGUUGUGGGTT against Dennd2d | -1.41
GCAUAUGGAGCAACUUGCUTT against Dsg1c | -1.17
GGUGCAUUAUAAGAAUCGCTT against Fhl1 | 0.144
GGUCUUACCAACAGAACCCTT against Rad51ap1 | 1
CCAGAACGCGGAGCAAAUUTT against Sec63 | 2.13 (active)
CCUGGUAUAUUACCGCUUCTT against P3h4 | 0.519
GGUAUUUUGAUGUUGGACUTT against Hhat | 0.989
CGCAGUGAUUAUGACCUCCTT against Thegl | -2.34 (active)
GGGUGCAUUUGAGAAGAUCTT against Casd1 | 4.11 (active)
CCAGACACAUAGGACAAAATT against Slco3a1 | -0.00454
GGUAUGUCUGCAUAAAUGUTT against Cyp2c38 | 2.74 (active)
GGAAAAUUACAGAAUUGGATT against Dnali1 | 0.323
GGAUGAUCAUUCUAGCUGUTT against Hormad1 | 0.836
GGAUGGGUUUGAUCUUAAUTT against Il13ra2 | 0.519
GGACAAAAGACUUGAAUUUTT against Alox15 | 1.86
